CTSL1 counter = Fasciola hepatica cathepsin L1 inhibitors, primary screen, counter-screen for PFM18AAP inhibitor project, biochemical, QFRET, fluorogenic peptide substrate. recombinant F. hepatica cathepsin L1, Z-Leu-Arg-MCA fluorescence. inhibition, % at 5.96 µM. 0.49% of 300,000 active;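 active = inhibition above the mean of all tested compounds plus 3 SD, set per screening campaign, cut at about 17% in these data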;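 also: 0% = plate median of test compound wells and 100% = 1 µM Z-Phe-Ala-diazomethylketone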
PAFAH1B3 inh = PAFAH1B3 enzyme inhibitors, primary screen, biochemical, fluorescence polarization, human. Platelet-activating factor acetylhydrolase IB subunit alpha1 (Homo sapiens), Q15102. recombinant PAFAH1B3, FP-rhodamine probe. inhibition, % at 3.39 µM. 0.28% of 340,000 active. AID 492972, 2010;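 active = inhibition above the screen-wide average of all tested compounds plus 3 SD, cut at about 25% in these data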;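 also: 0% = enzyme with DMSO only and 100% = wells lacking PAFAH1B3 protein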
pPAFAH FP inh = pPAFAH enzyme inhibitors, primary screen, biochemical, fluorescence polarization, human | Platelet-activating factor acetylhydrolase (Homo sapiens), Q13093 | 1.5% of 330,000 active | inhibition, % at 3.39 µM | AID 463082, 2010 | recombinant pPAFAH, FP-rhodamine probe fluorescence polarization;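 active = inhibition above the mean inhibition across the screen plus 3 SD, cut at about 25% in these data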;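 also: inhibitors block binding of the rhodamine activity-based probe so polarization drops; 0% = enzyme with DMSO and 100% = wells lacking pPAFAH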
PAFAH2 FP inh = PAFAH2 enzyme inhibitors, primary screen, biochemical, fluorescence polarization, human. Platelet-activating factor acetylhydrolase 2, cytoplasmic (Homo sapiens), Q99487. recombinant PAFAH2, FP-rhodamine activity probe. inhibition, % at 3.39 µM. 0.99% of 340,000 active. AID 492956, 2010;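 active = inhibition above the mean over all tested compounds plus 3 SD, cut at about 30% in these data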;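 also: inhibitors block probe labeling of enzyme so polarization drops; 0% = enzyme with DMSO and 100% = wells lacking PAFAH2 protein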
PAFAH1B2 FP inh = PAFAH1B2 enzyme inhibitors, primary screen, biochemical, fluorescence polarization, human | Platelet-activating factor acetylhydrolase IB subunit alpha2 (Homo sapiens), P68402 | recombinant PAFAH1B2, FP-rhodamine activity probe | inhibition, % at 3.39 µM | 1.2% of 340,000 active | AID 492953, 2010;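 active = inhibition above the mean of all tested compounds plus 3 SD, cut at about 24% in these data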;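 also: 0% = enzyme with DMSO and 100% = wells lacking PAFAH1B2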
Target sequence (P68402 whole entry, looked up): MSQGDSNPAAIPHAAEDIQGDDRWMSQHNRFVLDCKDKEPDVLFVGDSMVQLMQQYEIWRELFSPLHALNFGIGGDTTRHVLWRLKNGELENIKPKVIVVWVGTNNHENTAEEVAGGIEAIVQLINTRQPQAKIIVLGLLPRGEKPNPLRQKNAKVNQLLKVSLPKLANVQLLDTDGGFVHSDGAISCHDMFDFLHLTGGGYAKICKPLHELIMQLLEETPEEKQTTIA
PP5 inh = PP5 phosphatase inhibitors, primary screen, biochemical, fluorescence; Serine/threonine-protein phosphatase 5 (Homo sapiens), P53041; purified PP5c, OMFP substrate fluorescence; inhibition, % at 6.7 µM; 0.18% of 320,000 active;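 active = inhibition above the campaign's mean inhibition across all tested compounds plus 3 SD, cut at about 9.5% in these data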;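 also: 0% = DMSO only and 100% = 100 µM cantharidin control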
Target sequence (P53041 whole entry, looked up): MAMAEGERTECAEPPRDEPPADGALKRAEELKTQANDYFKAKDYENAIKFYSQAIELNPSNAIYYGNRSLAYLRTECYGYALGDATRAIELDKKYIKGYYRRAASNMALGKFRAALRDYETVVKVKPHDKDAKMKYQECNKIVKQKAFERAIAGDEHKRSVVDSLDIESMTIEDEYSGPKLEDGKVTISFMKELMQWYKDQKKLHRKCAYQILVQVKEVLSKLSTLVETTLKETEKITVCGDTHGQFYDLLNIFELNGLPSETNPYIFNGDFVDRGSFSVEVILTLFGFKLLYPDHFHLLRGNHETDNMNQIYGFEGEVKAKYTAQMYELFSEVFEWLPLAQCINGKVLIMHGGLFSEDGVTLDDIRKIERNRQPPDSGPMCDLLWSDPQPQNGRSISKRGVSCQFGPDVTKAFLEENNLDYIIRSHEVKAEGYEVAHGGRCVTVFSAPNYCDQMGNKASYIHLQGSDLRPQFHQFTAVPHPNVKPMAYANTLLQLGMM
PP5 conf = PP5 phosphatase inhibitors, confirmation, biochemical, fluorescence, human; shares compounds with PP5 inh; Purified PP5, fluorogenic phosphatase substrate; inhibition, % at 6.7 µM; 22% of 460 active; AID 2331, 2010; in the data active = inhibition above about 9.5%
PP1 counter 3x = PP1 phosphatase inhibitors, counter-screen for PP5 inhibitor project, biochemical, fluorescence, triplicate; inhibition, % at 6.7 µM; 4% of 460 active; AID 2355, 2010; PP1 enzyme, fluorescent phosphatase substrate; shares compounds with PP5 inh; in the data active = inhibition above about 16%
The depositor's hits bear a star; . = no result given. Rows were chosen to be rich in hits. Some 3% of all compounds tested hit in one or more screens of this group.

SMILES | CTSL1 counter | PAFAH1B3 inh | pPAFAH FP inh | PAFAH2 FP inh | PAFAH1B2 FP inh | PP5 inh | PP5 conf | PP1 counter 3x
CC(C)C[C@H](NC(=O)c1nc[nH]c1C(=O)N[C@@H](CC(C)C)C(=O)OC(C)(C)C)C(=O)OC(C)(C)C | 13.8 | 7.0 | 10.6 | -2.9 | 7.8 | 10.2* | 5.8 | 6.8
CN1C=CC=C/C1=C1\SC(=S)N(C2CCCCC2)C1=O | 4.7 | 0.1 | 2.1 | 10.8 | 6.5 | 9.7* | -1.5 | -0.9
O=C(COC(=O)c1cnccn1)Nc1ccc(Cl)cn1 | -9.8 | 4.8 | 5.4 | -4.8 | -2.5 | -2.5 | . | .
COc1ccccc1/C=C\C(=O)NCC(=O)N/N=C(/C)c1cccc([N+](=O)[O-])c1 | 2.3 | -1.1 | 0.0 | -5.4 | 2.3 | 0.9 | . | .
COc1ccccc1NS(=O)(=O)c1cc(NC(=O)C2CCCO2)ccc1C (configuration not stated) | . | 2.1 | 2.8 | 1.9 | 8.7 | . | . | .
Cc1cccc(NC(=O)c2ccc(S(=O)(=O)NCc3cccnc3)cc2)c1 | -2.3 | -0.8 | 10.4 | -7.2 | -0.4 | 3.5 | . | .
CCn1cc(C(=O)N[C@H](C(=O)NCCO)C(C)C)c(=O)c2cc3c(cc21)OCO3 | 2.9 | 3.6 | 1.2 | -3.5 | -6.3 | -1.0 | . | .
Cc1cc(C2(c3ccc(O)c(C)c3)C(=O)Nc3ccccc32)ccc1O | 15.2 | -2.7 | 1.8 | -2.7 | 6.8 | 15.7* | 6.0 | 5.2
CCCOC(=O)c1c(-c2ccc(C)cc2C)csc1NC(=O)C1C2CCC(O2)C1C(=O)O (configuration not stated) | 0.6 | 11.3 | 18.0 | 16.9 | 22.8 | 10.8* | -1.4 | 5.4
O=C(O)c1cc(N/N=C/c2ccncc2)ccc1Cl | 0.2 | 4.4 | -2.6 | 0.0 | 3.5 | 10.9* | -0.3 | -2.1
O=[N+]([O-])c1cccc(S(=O)(=O)[N-]c2nc3ccccc3nc2-n2cc[n+](Cc3ccccc3)c2)c1 | -7.6 | 7.5 | 4.6 | 3.5 | 5.2 | 12.6* | -1.5 | 1.7
Cc1cccc(N/C(N)=N/c2nc3c(c(=O)[nH]2)CCCC3)c1 | -4.3 | 8.4 | -1.6 | 5.3 | 4.8 | 12.8* | -8.0 | -6.2
Cc1cccc(/C=N/n2c(C)nc3ccccc3c2=O)c1 | -0.7 | 12.7 | 2.4 | -5.5 | 4.8 | 1.1 | . | .
CC(=O)c1ccc(N2CCN(C(=O)CCS(=O)(=O)c3ccc4c(c3)NC(=O)CS4)CC2)cc1 | 2.8 | 2.6 | 7.5 | 8.1 | 1.4 | 0.2 | . | .
CCS(=O)(=O)c1ccccc1C(=O)NC1CCCc2ccccc21 (configuration not stated) | -1.6 | -2.0 | -1.0 | -1.9 | 4.8 | -2.0 | . | .
C[C@H](NC(=O)c1nc[nH]c1C(=O)N[C@@H](Cc1ccccc1)C(=O)OC(C)(C)C)C(=O)OC(C)(C)C | 6.1 | 3.0 | 5.9 | 6.9 | 6.2 | 10.8* | 7.1 | 10.0
CCOC(=O)c1c(NC(=O)C2C3CCC(O3)C2C(=O)O)sc(C)c1-c1ccc(F)cc1 (configuration not stated) | -2.5 | 5.7 | 9.9 | 3.3 | 8.7 | 13.0* | 1.0 | 3.6
COc1ccc(-c2csc(NC(=O)c3ccccc3S(C)(=O)=O)n2)cc1 | -3.3 | 3.8 | -1.6 | -0.2 | 1.1 | 11.3* | -0.9 | 0.0
COc1ccc(N2CCN(CCC(=O)c3ccc4ccccc4c3)CC2)cc1 | 1.6 | 7.2 | 4.8 | -5.4 | -0.1 | -0.2 | . | .
CN1CCC(NC(=O)Nc2ccc(Br)cc2)CC1 | 0.6 | 3.1 | 3.1 | -7.6 | 3.2 | 12.9* | -4.1 | -4.6
O=C(O)CCc1nc(-c2ccccc2)no1 | -3.3 | 14.5 | -9.1 | -5.5 | 5.6 | -3.0 | . | .
COC(CNC(=O)c1ccc(CS(=O)(=O)c2ccccc2)o1)OC | -1.4 | 2.5 | 1.0 | 2.4 | 3.0 | 13.9* | -3.2 | -4.4
COc1ccc(-c2n[nH]c(C)c2-c2ccc(Cl)cc2)c(O)c1OC | 1.6 | 4.5 | 32.5* | -0.9 | 6.0 | 10.2* | 3.6 | 5.2
CCc1noc(C)c1C(=O)N(Cc1ccccc1)c1c(N)n(CCOC)c(=O)[nH]c1=O | 2.1 | 2.8 | 0.0 | -4.9 | 4.7 | -1.2 | . | .
O=C(CC1C(=O)NCCN1C(=O)Nc1ccc(F)cc1)Nc1ccc(F)cc1 (configuration not stated) | 0.5 | 9.6 | -3.7 | 4.9 | 5.5 | 9.7* | -4.6 | -1.2
SMILES | CTSL1 counter | PAFAH1B3 inh | pPAFAH FP inh | PAFAH2 FP inh | PAFAH1B2 FP inh | PP5 inh | PP5 conf | PP1 counter 3x
CCN(CC(=O)NCc1ccc(F)cc1)CC(=O)Nc1ccc(Br)cc1F | . | 5.4 | -6.7 | 5.8 | 7.6 | . | . | .
CC(C)c1cc(C(=O)N/N=C/c2c[nH]c3ccccc23)n[nH]1 | -0.4 | 5.5 | -0.2 | 4.0 | 5.7 | 9.8* | -5.6 | -3.1
CCOc1ccc(NC(=S)NC(=O)/C=C/c2ccc(OC)c(OC)c2)c([N+](=O)[O-])c1 | 5.5 | 5.3 | -5.8 | 3.0 | 2.4 | -0.1 | . | .
Cn1c(=O)c2[nH]c(-c3cccnc3)nc2n(C)c1=O | 0.1 | 3.6 | -8.8 | -0.9 | 1.1 | 13.7* | -4.1 | -3.5
O=C(CN1C(=O)NC2(CCCCC2)C1=O)Nc1ccc(F)cc1 | -0.1 | -3.0 | 0.3 | 2.0 | 4.8 | -1.1 | . | .
CC(C)C[C@H](NC(=O)c1[nH]cnc1C(=O)N[C@H](C)c1ccccc1)C(=O)OC(C)(C)C | 4.3 | 4.1 | 8.2 | 0.9 | -4.8 | 10.2* | 7.7 | 8.8
Cc1cc(NS(=O)(=O)c2ccc(Nc3nc(-c4ccc(C)c(C)c4)cs3)cc2)no1 | -3.3 | -1.9 | 34.3* | 24.8 | 8.2 | 10.8* | 5.4 | 9.1
CCOc1ccccc1NC(=O)C(c1ccccc1)N1CCN(C(=O)c2ccco2)CC1 (configuration not stated) | . | 4.4 | -0.4 | -6.1 | 3.8 | 1.7 | . | .
Cc1sc2ncnc(NCC3COc4ccccc4O3)c2c1C (configuration not stated) | -1.2 | -3.7 | 5.9 | 0.0 | 1.6 | 3.0 | . | .
O=C(CCc1ccc(S(=O)(=O)N2CCOCC2)cc1)OCc1nc2ccccc2s1 | -7.1 | 5.8 | 6.2 | -5.6 | 1.9 | 0.7 | . | .
NC(=O)c1cnccc1C=Cc1ccccc1 | . | 4.2 | . | 11.6 | -1.1 | . | . | .
CCOC(=O)c1c(NC(=O)C2C3CCC(O3)C2C(=O)O)sc2c1CCC(CC)C2 (configuration not stated) | 3.0 | 7.8 | 6.4 | 7.1 | 5.5 | 14.2* | 2.3 | 4.2
CC1(C)Cc2noc(N)c2C(C)(C)N1OC(=O)c1ccccc1 | -4.2 | 1.4 | 2.3 | -0.3 | 2.5 | -1.2 | . | .
